Where a structure was tested more than once in an assay, its records may differ in their call. Calls of active or inactive are those of the source. The calls were made as follows: active = hit-call score of the fitted dose curve at least 0.9, where 1 is the maximum; inactive = score below 0.9.
read-out: Urokinase-type plasminogen activator receptor (uPAR), PLAUR (gene 5329); assay: BSK_4H_uPAR: BioMAP Diversity Plus: 4H Assay for Urokinase-type plasminogen activator receptor (uPAR) Biomarker Activity (AID 2283030); details: primary human endothelial cells (HUVEC); actives raise or lower the signal
Protocol: BSK_4H is a cell-based, multiplexed-readout assay that uses umbilical vein endothelium, a human vascular primary cell, with measurements taken at 24 hours after chemical dosing in a 96-well plate.BSK_4HAR is an assay component measured in the BSK_4H assay. It measures uPAR antibody related to regulation of gene expression using ELISA technology.Data from the assay component BSK_4HAR was analyzed into 1 assay endpoint. This assay endpoint, BSK_4HAR, was analyzed with bidirectional fitting relative to DMSO as the negative control and baseline of activity. Using a type of binding reporter, gain or loss-of-signal activity can be used to understand changes in the signaling as they relate to the gene PLAUR. Furthermore, this assay endpoint can be referred to as a primary readout, because this assay has produced multiple assay endpoints where this one serves a signaling function. To generalize the intended target to other relatable targets, this assay endpoint is annotated to the cytokine intended target family, where the subfamily is plasmogen activator.
The levels of cell surface (or secreted, indicated by the prefix "s") biomarker endpoints were measured by ELISA. Overt cytotoxicity to cells in confluent adherent cultures (all systems other than the BT system) was assessed by measuring total protein levels using sulforhodamine B (SRB) staining in parallel cultures at the time of biomarker measurements, indicated as SRB endpoints. For proliferation assays for adherent cell types, individual cell types are cultured at sub-confluence and relative cell numbers quantified by SRB staining at time points optimized for each system (48 h: 3C and CASM3C systems; 72 h: BT and HDF3CGF systems; 96 h: SAg system). SRB was performed by staining cells with 0.1% SRB after fixation with 10% TCA and reading wells at 560 nm.Viability and proliferation of PBMC (T cells) was quantified by Alamar Blue reduction for the SAg and BT systems. For PBMC viability (referred to as PBMC Cytotoxicity within the assay endpoint names), cells were plated (75,000/well in a 96-well plate) and then chemical samples added for 1 h before addition of activators, SEB and TSST-1 (20 ng/mL final concentration each). Cells were incubated for 90 h. Then, Alamar Blue (20 uL/well) (Invitrogen, Cat DAL1100) was added for 6 h, and the plates were read with a fluorescence microplate reader at 546/580 nm (excitation/emission). For PBMC proliferation, cells were plated and activated as above but incubated for only 16 h prior to addition of Alamar Blue. Plates were read after 6 h.

| SMILES | outcome | AC50 |
| --- | --- | --- |
| O=C(O)C(Cl)(Cl)Cl | inactive | – |
| CC12CC1(C)C(=O)N(c1cc(Cl)cc(Cl)c1)C2=O (stereo not given) | inactive | – |
| ClCC(Cl)CCl | inactive | – |
| OCc1ccco1 | inactive | – |
| CCOP(=S)(OCC)Oc1ccc(S(C)=O)cc1 (stereo not given) | inactive | – |
| COc1cc(OC)nc(NC(=O)NS(=O)(=O)c2ncccc2C(=O)N(C)C)n1 | inactive | – |
| CC(C)(c1ccccc1)c1ccc(O)c(C(C)(C)c2ccccc2)c1 | – | 9.78 µM (active) |
| CCOC(=O)/C=C(C)/C=C/C[C@@H](C)CCCC(C)C | – | 31.8 µM (active) |
| CC(C)CCCCCCOC(=O)c1ccccc1C(=O)OCCCCCCC(C)C | inactive | – |
| CC(=O)C(Cl)C(=O)N(C)C (stereo not given) | inactive | – |
| CCC(=O)C(CC(C)N(C)C)(c1ccccc1)c1ccccc1 (stereo not given) | inactive | – |
| CC(C)(C)c1cc(O)ccc1O | inactive | – |
| C=C(C)C(=O)[O][Sn]([CH2]CCC)([CH2]CCC)[CH2]CCC | – | 0.148 µM (active) |
| CCOP(=S)(OCC)Oc1nc(Cl)c(Cl)cc1Cl | inactive | – |
| C[C@]12CCC(=O)C[C@@H]1CC[C@@H]1[C@@H]2CC[C@]2(C)[C@@H](O)CC[C@@H]12 | inactive | – |
| COc1cc(-c2ccc(N)c(OC)c2)ccc1N | inactive | – |
| O=C(O)C(F)(F)C(F)(F)C(F)(F)C(F)(F)C(F)(F)C(F)(F)C(F)(F)C(F)(F)C(F)(F)C(F)(F)F | inactive | 32.1 µM (active) |
| Nc1cccc2ccccc12 | inactive | – |
| C=CC(=O)OCCCCCC(C)C | inactive | – |
| CCCCCCCCC(=O)NCc1ccc(O)c(OC)c1 | inactive | – |

| SMILES | outcome | AC50 |
| --- | --- | --- |
| ClC1(Cl)C2(Cl)C3(Cl)C4(Cl)C(Cl)(Cl)C5(Cl)C3(Cl)C1(Cl)C5(Cl)C24Cl (stereo not given) | inactive | – |
| Oc1ccc(-c2ccccc2)cc1 | inactive | – |
| CCCCCCCCc1ccc(O)cc1 | – | 37.2 µM (active) |
| O=c1[nH]c(=O)[nH]c(=O)[nH]1 | inactive | – |
| O=[N+]([O-])c1ccc(O)c([N+](=O)[O-])c1 | inactive | – |
| O=C(Nc1ccc2[nH]ccc2c1)c1cc2cc(F)ccc2n1Cc1cccc(F)c1 | – | 9.25 µM (active) |
| COP(=S)(OC)Oc1c(Cl)cc(C)cc1Cl | inactive | – |
| C(=NC1CCCCC1)=NC1CCCCC1 | – | 8.81 µM (active) |
| CCN1CCC2(CC1)COc1cc3c(cc12)N(C(=O)c1ccc(-c2ccc(-c4nnc(C)o4)cc2C)cc1)CC3 | – | 18.7 µM (active) |
| NC(=S)Nc1ccccc1 | inactive | – |
| CC(=O)[O][Hg][c]1ccccc1 | – | 1.74 µM (active) |
| CCCCC(CC)CO[N+](=O)[O-] (stereo not given) | – | 33 µM (active) |
| O=C1C2(Cl)C3(Cl)C4(Cl)C(Cl)(Cl)C5(Cl)C3(Cl)C1(Cl)C5(Cl)C24Cl (stereo not given) | – | 9.73 µM (active) |
| COC[C@H](C)N(C(=O)CCl)c1c(C)csc1C | inactive | – |
| CC(=O)OC(c1ccccc1)C(Cl)(Cl)Cl (stereo not given) | inactive | – |
| CC(C)(C)CC(C)(C)c1ccc(O)cc1 | – | 9.65 µM (active) |
| ClC1=C(Cl)[C@]2(Cl)[C@H]3[C@H]([C@H]4C=C[C@H]3C4)[C@@]1(Cl)C2(Cl)Cl | inactive | – |
| CC(C)(OO)c1ccccc1 | inactive | – |
| NC(=O)O | inactive | – |

Source: PubChem BioAssay (EPA / NIEHS)
